Bioassay records from PubChem.
In the library only some 17% were active in any assay of this set; here they are far more common.
HT1080-NT tox = qHTS for induction of synthetic lethality in tumor cells producing 2HG: qHTS for the HT-1080-NT fibrosarcoma cell line; Potency, µM (doses to about 46.1 µM), without a hit: at the top dose activity, negative = less viability, actives largely listed as cytotoxic; AID 686970, 2013; HT-1080-NT fibrosarcoma viability, CellTiter-Glo ATP luminescence, 48 h; 1.6% of 360,000 active;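 note: NT is the 2HG producing partner of a matched IDH1 knockdown line; 0% = DMSO-treated cells and -100% = media-only wells without cells; nearly all actives have a fitted effect of over 55% in size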
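HT-1080-NT; 750 cells/well; 5% FBS RPMI; 48 h compound, 37 degrees C; CellTiter-Glo luminescence; curve fitting and curve-class assignment.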
TDP1 cell CPT = qHTS for Inhibitors of human tyrosyl-DNA phosphodiesterase 1 (TDP1): qHTS in cells in presence of CPT | chicken DT40 Tdp1-/-;hTDP1 cells + 20 nM CPT, ATP luminescence, 48 h | AID 686979, 2013 | Potency, µM (series often up to 46.2 µM), inactives show at the highest dose activity change, negative = growth inhibition, actives largely listed as inhibitors | 12% of 420,000 active; note: % is set by controls: 0 for no effect and ±100 for the full control effect; nearly all actives have a fitted effect of over 55% in size
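Cell growth measured by CellTiter-Glo luminescence after a minimum 48 h, 37 C compound exposure with 20 nM CPT in Tdp1-knockout DT40 cells stably expressing hTDP1, seeded 400/well; qHTS titration format.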
DT40 TDP1 no CPT = qHTS for Inhibitors of human tyrosyl-DNA phosphodiesterase 1 (TDP1): qHTS in cells in absence of CPT. DT40 Tdp1-/- hTDP1 cells, no CPT, ATP luminescence, 48 h. Potency, µM (highest dose often 46.2 µM), without a hit: at the top dose activity change, negative = growth inhibition, usual class: inhibitors. 15% of 420,000 active. AID 686978, 2013; note: % is set by controls: 0 for no effect and ±100 for the full control effect; nearly all actives have a fitted effect of over 55% in size
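Seeded 400 DT40-hTDP1 cells/well (vehicle DMSO, no 20 nM CPT); pinned compounds; ≥48 hr at 37 °C; CellTiter-Glo luminescence as viability measure.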
HepG2 viability = qHTS for Inhibitors of TGF-b: Cytotox Counterscreen. HepG2 CAGA-GFP viability, ATP luminescence, 18 h. Potency, µM (doses to about 46.1 µM), inactives show at the top dose activity change, negative = cytotoxicity, most hits filed as cytotoxic. 0.76% of 410,000 active. AID 588856, 2011
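HepG2 CAGA-GFP cells (1000/well, DMEM with 1% FBS) received compound, then TGF-beta at 500 pg/mL final, and were incubated 18 hours at 37 degrees C. Viability was read by CellTiter-Glo luminescence. Media-only wells were set as complete cell-killing and DMSO as no toxicity.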
HT1080 IDH1KD tx = qHTS for induction of synthetic lethality in tumor cells producing 2HG: qHTS for the HT-1080-IDH1KD cell line. HT-1080 IDH1 knockdown viability, ATP luminescence, 48 h. Potency, µM (doses to about 46.1 µM), inactives show at the top dose activity, negative = toxicity, actives largely listed as cytotoxic. 2% of 360,000 active;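 note: 0% = DMSO wells and -100% = cell-free medium wells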
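CellTiter-Glo luminescence after 48 h compound exposure at 37 degrees C of IDH1-knockdown HT-1080 cells in 5% FBS RPMI. %Activity scaled between DMSO wells and cell-free media wells, with curves fitted and assigned curve classes.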
TGFb inhibitor = qHTS for Inhibitors of TGF-b. 1.2% of 410,000 active. AID 588855, 2011. Potency, µM (highest dose often 46.1 µM), for inactives: top-dose activity, negative = inhibition, usual class: inhibitors. HepG2 CAGA-GFP TGF-b/SMAD3 reporter, GFP fluorescence, 18 h; TGF-beta stimulated, 500 pg/mL final; note: % is set by controls: 0 for no effect and ±100 for the full control effect; nearly all actives have a fitted effect of over 65% in size
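HEPG2 CAGA-GFP reporter cells (1000/well, DMEM with 1% FBS) received compounds, then recombinant TGF-beta at 500 pg/mL final for 18 hours at 37 degrees C. Per-cell GFP summed per well was normalised to unstimulated and stimulated DMSO controls before curve fitting.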
Active calls of the source: *; ? = inconclusive; . = no result shown; [ ] = remark or other dose. Calls come from the whole dose curve; as a rule, active = well fitted curve in the direction sought with a large enough effect; inconclusive = small, poorly fitted or top-dose-only effect, or another doubt; inactive = no such curve, though single readings can be large; an effect the other way counts as inactive or inconclusive. Potency is the fitted concentration of half-maximal effect.

SMILES	HT1080-NT tox	TDP1 cell CPT	DT40 TDP1 no CPT	HepG2 viability	HT1080 IDH1KD tx	TGFb inhibitor
Cc1ccc(-c2nc(C(=O)NCCCN3CCOCC3)cc3c2[nH]c2ccccc23)cc1	-9%	3.3µM*	3.3µM*	-49%	-14%	1%
O=S(=O)(NCc1cn2ccsc2n1)c1ccc2c(c1)OCCO2	1%	?	23µM*	4%	9%	-20%
CC(C)(C)c1ccc2c(c1)OC(C(=O)N/N=C\c1ccncc1)CO2 (stereo not drawn)	-7%	?	?	20µM*	-25%	-12%
Cc1ccccc1OCC(=O)NCC(C)NC(=O)COc1ccccc1C (stereo not drawn)	.	-9%	-23%	-18%	.	4%
COC(=O)[C@]12CCCCC=C1N(CCc1ccc(OC)c(OC)c1)C(=O)[C@H](CC(=O)NCc1cccc(C(F)(F)F)c1)C2	?	?	16µM*	.	?	.
Cc1nnc(C)c2c(C)n(-c3ccc4ncccc4c3)c(C)c12	-1%	12µM*	?	0%	4%	-8%
COc1cc(OC)cc(C(=O)Nc2nc(CC(=O)NC(C)c3ccccc3)cs2)c1 (stereo not drawn)	-1%	?	-26%	-2%	1%	-5%
CC1=C(C)CC2C(C1)C(=O)c1ccc(Br)cc1S2(=O)=O (stereo not drawn)	17%	-3%	-21%	-6%	15%	?
O=C(C1CC1)N1N=C(C2CCCCC2)CC1(O)C(F)(F)F (stereo not drawn)	-14%	14%	-6%	-12%	-18%	-12%
Cc1ccc(C(=O)Nc2ccc3c(c2)N(C)C(=O)c2ccccc2S3)cc1	.	5.2µM*	2.3µM*	0%	.	?
CC(=O)N1CCOc2ccc(S(=O)(=O)N3CCC(C(=O)NCc4ccc(C)cc4)CC3)cc21	22%	-3%	15%	-7%	2%	13%
CCOC(=O)Cc1c(C)nc2c(-c3ccc(OC)cc3)c(C)nn2c1C	?	?	23µM*	-20%	?	-7%
CCc1ccc(OCC(=O)c2c(O)c3ccccc3oc2=O)cc1	-4%	?	23µM*	-4%	-3%	-11%
CN(C)c1ccc(CN(Cc2ccco2)C(=O)c2ccc(F)cc2)cc1	.	?	?	-27%	.	.
CSc1ncc(Cl)c(C(=O)C(C#N)c2nc3c(C)cc(C)cc3c(=O)[nH]2)n1 (stereo not drawn)	-27%	?	26µM*	-12%	-18%	?
COc1ccc(-c2cc3c(c4c2ccn4C)C2CCC3O2)cn1 (stereo not drawn)	13%	18µM*	16µM*	-4%	0%	-31%
NC(=O)c1nsc(C(=O)N(CC(=O)NC2CCCCC2)c2ccc(Cl)cc2)c1N	-17%	?	?	11%	-3%	14%
OC1(c2ccc(Cl)cc2)CCN(Cc2cn[nH]c2-c2ccccc2)CC1	?	16µM*	15µM*	-29%	?	?
Cc1nc2ccc(NS(=O)(=O)c3c(C)c(C)cc(C)c3C)cc2s1	?	?	21µM*	-7%	23µM*	-13%
CCCS(=O)(=O)NC(=O)C1(C)CCN(C(=O)c2cccc(OC(F)(F)F)c2)C1 (stereo not drawn)	8%	19%	2%	4%	25%	6%
C[C@@H]1CCCCO[C@H](CN(C)C(=O)Nc2ccc(C(F)(F)F)cc2)[C@@H](C)CN([C@H](C)CO)C(=O)c2cc(NC(=O)c3ccncc3)ccc2O1	-13%	21µM*	15µM*	-19%	-6%	-16%
COCCn1c(C)c(C)c2c(NCCc3ccccc3)ncnc21	3%	23µM*	16µM*	-23%	1%	-7%
COc1cc2c(cc1OC)/C(=C/C(=O)c1ccc(OC)c([N+](=O)[O-])c1)NCC2	-22%	?	18µM*	-12%	?	5%
CC1(C(=O)Nc2cccnc2)Cc2c(-c3cccc(C(F)(F)F)c3)ccnc2O1 (stereo not drawn)	0%	16µM*	23µM*	-39%	-3%	?
CC(OC(=O)/C=C/c1ccco1)C(=O)Nc1cccc([N+](=O)[O-])c1 (stereo not drawn)	4%	18µM*	18µM*	-31%	2%	-4%
CCCS/C(N)=N/N=C/c1cc(C)ccc1O	-28%	0.73µM*	0.82µM*	-26%	?	?
COc1ccccc1C(=O)Nc1cccc(OCc2cc(=O)n3c(C)csc3n2)c1	.	16µM*	23µM*	-24%	.	?
Cc1cc(C)cc(NC(=O)C2CCN(c3nc4ccccc4nc3C(F)(F)F)CC2)c1	.	?	?	1%	.	0%
COCCCNC(=O)COc1ccc(Br)cc1Cl	21%	-5%	-2%	-15%	12%	-21%
O=C(C[n+]1cccc(Br)c1)c1ccc(F)cc1	.	-4%	0%	10%	.	0%
